KDM4E inh: inhibitors of human JMJD2E histone demethylase; B2RXH2; JMJD2E catalytic domain, FDH-coupled NADH fluorescence (FDH is formaldehyde dehydrogenase); Potency, µM (highest dose often 57.1 µM), inactives show top-dose activity change, negative = inhibition, most hits filed as inhibitors; hit rate 1.6% among 230,000; AID 2147; active = well fitted inhibition curve with a large enough effect, not every such curve was filed as active; inconclusive = small, poorly fitted or top-dose-only effect, or another doubt; inactive = no such curve, though single readings can be large or run the other way;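 also: potency is read from the fitted curve at half-maximal effect; 0% = wells with enzyme and -100% = buffer wells without enzyme; nearly all actives have a fitted effect of over 50% in size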
L3MBTL1 inh: L3MBTL1 (human) inhibition; Q9Y468; AlphaScreen L3MBTL1–H3K9me1 peptide binding; Potency, µM (top dose mostly 57.1 µM), for inactives: at the highest dose activity, negative = inhibition, hits mostly inhibitors; hit rate 0.66% among 230,000; AID 485360; active = well fitted inhibition curve with a large enough effect; inconclusive = small, poorly fitted or top-dose-only effect; inactive = no such curve, though single readings can be large or run the other way; also: potency is read from the fitted curve at half-maximal effect; nearly all actives have a fitted effect of over 60% in size
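L3MBTL1 (50 nM) pre-complexed 30 min with biotinylated H3(1-15)K9me1 peptide (75 nM), then compounds added for 30 min at room temperature; AlphaScreen streptavidin donor/nickel chelate acceptor beads (10 ug/mL final) read after 30 min dark incubation.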
CtBP-E1A inh: inhibitors of CtBP/E1A interaction | AlphaScreen GST-E1A/His-CtBP binding, 1536-well; stronger effect = lower value | activity change, % (concentration not given with the values) | hit rate 0.49% among 340,000
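Homogeneous bead-based format: GST-tagged E1A captured on glutathione donor beads, His-tagged CtBP on nickel acceptor beads; compounds precede bead addition by 2 h at 37 °C.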
Six1-Eya2 blk: inhibitors of human Six1/Eya2 interaction; AlphaScreen GST-Six1/His-Eya2 binding, biochemical; stronger effect = lower value; activity change, % (concentration not given with the values); hit rate 0.56% among 360,000; AID 651725
Target sequence (O00167 whole entry, looked up): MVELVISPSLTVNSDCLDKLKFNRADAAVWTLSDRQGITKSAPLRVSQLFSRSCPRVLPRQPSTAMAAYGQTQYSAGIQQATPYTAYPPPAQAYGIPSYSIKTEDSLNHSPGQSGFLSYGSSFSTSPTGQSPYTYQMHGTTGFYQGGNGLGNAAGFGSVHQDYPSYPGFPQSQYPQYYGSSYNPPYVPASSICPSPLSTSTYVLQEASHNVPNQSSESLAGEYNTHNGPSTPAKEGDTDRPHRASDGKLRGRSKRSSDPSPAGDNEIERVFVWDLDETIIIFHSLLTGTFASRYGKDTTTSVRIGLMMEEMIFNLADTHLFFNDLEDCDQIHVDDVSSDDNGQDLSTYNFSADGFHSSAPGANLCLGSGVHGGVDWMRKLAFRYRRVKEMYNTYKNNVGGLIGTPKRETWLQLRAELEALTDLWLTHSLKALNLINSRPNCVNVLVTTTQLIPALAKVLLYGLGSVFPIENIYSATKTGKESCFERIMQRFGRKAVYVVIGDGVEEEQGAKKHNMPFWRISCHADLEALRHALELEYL
Target sequence (Q15475 whole entry, looked up): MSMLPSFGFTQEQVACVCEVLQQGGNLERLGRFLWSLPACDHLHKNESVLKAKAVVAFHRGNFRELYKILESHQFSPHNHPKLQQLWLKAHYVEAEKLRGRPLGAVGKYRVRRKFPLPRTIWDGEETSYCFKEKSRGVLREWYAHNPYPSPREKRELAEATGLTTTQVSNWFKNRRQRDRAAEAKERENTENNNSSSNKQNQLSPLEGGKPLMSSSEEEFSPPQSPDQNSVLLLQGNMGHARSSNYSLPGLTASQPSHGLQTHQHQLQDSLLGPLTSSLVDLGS
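Homogeneous AlphaScreen proximity assay pairing GST-Six1 with His-tagged Eya2 (added as 5X mix: 250 nM and 500 nM) in 50 mM Tris pH 8.0, 300 mM NaCl, 1 mM TCEP. Glutathione donor and nickel acceptor beads; 1 h, 37 °C, dark.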
Starred values were filed as active, the others as inactive; ? = inconclusive; nt = no result shown; ! = a repeat was not active. Many of the other results were omitted from the sample, so hits are more common in it than they were. Rule as the data show it, unless noted: active = activity change below about -65%; inconclusive = mostly about -30% to -63%; inactive = weaker than that. Unless noted, % is scaled to controls: 0 for no effect and ±100 for the full control effect.

SMILES | KDM4E inh | L3MBTL1 inh | CtBP-E1A inh | Six1-Eya2 blk
CC1=C(CC(=O)O)c2cc(F)ccc2/C1=C\c1ccc(S(C)=O)cc1 (stereo not drawn) | 35.5µM*! | nt | -0.2 | 1.4
Nc1c2c(=O)[nH]c(O)cc2nn1-c1ccccc1 | nt | nt | -66.3* | 6.8
O=C(N/C(=C/c1ccc(Br)cc1)C(=O)N1CCCC1=O)c1ccco1 | 10.7% | -17.3% | -93.3* | -10.4
CCN(CC(=O)Nc1c(F)cccc1F)C(=O)/C=C/c1ccc(C)o1 | nt | -11.7% | 0.0 | -7.8
NN1C(=O)/C(=C\c2ccco2)SC1=S | ? | 25.1µM* | -15.5 | -16.0
O=C(CNC(=O)c1cccc(F)c1)N/N=C/c1cc(Br)ccc1OC(=O)/C=C/c1ccco1 | -6.8% | ? | -88.0* | -88.4*
CCOc1ccc(C2Nc3ccc4ccccc4c3-c3c2c(=O)oc2ccccc32)cc1 (stereo not drawn) | ? | nt | 10.8 | 12.2
O=C(CSc1nccc(=O)[nH]1)c1ccccc1Br | 7.9% | nt | -68.5* | -69.8*
CCN(CC)[C@@H](C)CN1c2ccccc2Sc2ccccc21 | 7.94µM* | nt | nt | nt
O=C(CSc1nnc(CNC(=O)c2ccc(F)cc2)o1)Nc1nccs1 | nt | nt | -86.6* | -88.0*
CCCn1nnc(NC(=S)NC(=O)c2ccc(-c3ccc(Br)cc3)o2)n1 | -8.9% | -10.6% | -3.5 | 1.6
COc1ccc(-c2coc3cc(O)ccc3c2=O)c(O)c1O | 11.2µM* | nt | nt | nt
COc1ccccc1N=C1SCC(=O)N1c1ccccc1OC | -9.2% | 4.4% | 7.9 | 8.5
CCOC(=O)c1[nH]cnc1N=Nc1c(O)ccc2ccccc12 | ? | -10.2% | -70.4* | -81.5*
CC[C@]1(C(=O)OC)[C@H]2C(=O)N(C)C(=O)[C@H]2[C@H]2CN=C(SCc3ccc(C(=O)OC)cc3)N21 | nt | 7.5% | 0.0 | 15.6
O=C(CNC(=O)c1ccc(F)cc1)N/N=C/c1cc(Br)ccc1OCc1ccccc1 | -5.9% | -3.3% | nt | -5.7
COc1ccc(S(=O)(=O)n2nc(OC(=O)c3c(-c4ccccc4Cl)noc3C)cc2N)cc1 | 1.4% | 35.9% | ? | -72.4*
O=C(N/N=C/c1ccc([N+](=O)[O-])o1)c1cc2c(ccc3ccccc32)o1 | ? | 6.31µM* | 4.4 | -5.7
COc1cccc(/C=N/NC(=O)c2[nH]c(C)c(C(=O)N/N=C/c3cccc(OC)c3O)c2C)c1O | 25.1µM* | nt | -0.8 | -91.6*
CC(=O)c1c(COC(=O)c2cccc(C)c2)nc2ccccc2[n+]1[O-] | 7.1% | -25.7% | nt | -4.3
O=C(CSc1nnc(CNC(=O)c2ccc(F)cc2)o1)NCc1ccccc1 | nt | nt | 3.7 | 0.0
Cc1cc(C)cc(-c2cc3c(c(-c4c(O)c(-c5cc(C)cc(C)c5)cc5c4CCCC5)c2O)CCCC3)c1 | 3.2% | nt | nt | nt
COc1c(O)c(O)cc2c1oc1c3cc(C)ccc3oc(=O)c21 | 20µM* | nt | nt | nt
COc1ccc(N2C(=O)CC(C)(C)CC2=O)cc1OC | nt | nt | 7.2 | 3.0
CCc1ccc(-c2cc(C)no2)cc1S(=O)(=O)N1CCN(c2ccccc2OC)CC1 | nt | nt | -78.8* | ?
SMILES | KDM4E inh | L3MBTL1 inh | CtBP-E1A inh | Six1-Eya2 blk
Cc1nn(-c2ccccc2)nc1C(=O)OCC(=O)N1CCC(C)CC1 | nt | -1.2% | -2.8 | 4.2
CC1Cc2ccccc2N1C(=O)COC(=O)/C=C/c1cccc(F)c1 (stereo not drawn) | nt | 12.1% | -89.8* | -25.9
CN(CC(=O)Nc1cccc(F)c1)C(=O)c1cccc(-n2cccc2)c1 | nt | 7.08µM* | -2.0 | ?
COc1cc(O)c2c(=O)c(O)c(-c3ccc(O)c(O)c3)oc2c1 | 22.4µM* | nt | nt | nt
COc1ccccc1/C=N\NC(=O)c1c(C)nc2ccc(Cl)cn12 | nt | 6.3% | -12.8 | -2.0
CCCC/C=C/C(NC(=O)c1cccs1)c1ccccc1 (stereo not drawn) | 17.0% | nt | nt | nt
O=C(O)c1cccc(Nc2nc(-c3cc4ccccc4oc3=O)cs2)c1 | nt | 16.3% | -78.6* | -78.2*
CCCN1C(=O)S/C(=C\c2ccc(N3CCOCC3)o2)C1=O | ? | nt | -6.3 | 5.5
CCOC(=O)c1sc(NC(=O)C(CC)Sc2nnc3c4ccccc4n(C(C)C)c3n2)nc1C (stereo not drawn) | 1.5% | nt | 6.8 | 1.0
Cc1ccc([N+](=O)[O-])cc1S(=O)(=O)Nc1ccc(C(=O)NCC2CCCO2)cc1 (stereo not drawn) | nt | -18.9% | 0.8 | -1.8
COc1ccc(NC(=O)CSc2n[nH]c(-c3ccccn3)n2)cc1 | nt | nt | -79.2* | -92.4*
O=C(COc1cccc(F)c1)Nc1nc(-c2ccccn2)cs1 | nt | nt | ? | -77.0*
O=c1[nH]c(-[n+]2ccccc2)c(/C=N/NC([S-])=Nc2ccccc2)s1 | -29.1% | -19.7% | -1.8 | ?
Nc1ccc2ccccc2c1N=Nc1ccccc1 | nt | nt | -76.8* | -76.0*
O=C(CCN1CCN(C(c2ccccc2)c2ccccc2)CC1)N/N=C/c1ccc(O)cc1O | ? | -14.5% | -73.4* | -11.3
Cc1ccc(-c2nc(CN(Cc3c(C)nn(C)c3C)C(C)C)c(C)o2)o1 | ? | -3.6% | -5.8 | -89.7*
CC1(OC(=O)CCc2ccccc2)C(=O)C=C2C=C(c3ccc(C#N)cc3)N(c3ccccc3)C=C2C1=O (stereo not drawn) | 11.2µM* | nt | 0.0 | -6.5
Cc1cccc(C)c1NC(=O)CNC(=O)c1cccc(S(=O)(=O)NCc2cccs2)c1 | nt | -0.1% | 0.5 | -1.0
CC1=CC2=NC(=O)/C(=C\c3cc(C)n(-c4ccccc4)c3C)C(=N)N2O1 | -186.2% | 2.7% | 0.0 | 0.8
Cn1c(CCN2CCN(c3ccccn3)CC2)nc2cc(NC(=O)COc3ccccc3)ccc21 | nt | nt | nt | -9.7
CCOc1ccc(NC2=C(OC)C(=O)c3ccccc3C2=O)cc1 | 14.1µM* | 25.1µM* | ? | -74.9*
O=[N+]([O-])c1ccc(/C=N/Nc2nc(N3CCCC3)nc(N3CCCC3)n2)o1 | ? | nt | -1.8 | -10.0
C=C(C)C(=O)Nc1ccc2c(c1)OCCOCCOCCO2 | -8.4% | 3.55µM* | -23.6 | ?
CC1CC(=O)c2c(cc3c(-c4c(O)cc(O)c5c(O)c6c(cc45)OC(C)CC6=O)c(O)cc(O)c3c2O)O1 (stereo not drawn) | 8.91µM* | 0.631µM* | ? | ?
O=C(N/N=C/c1cc(Cl)cc([N+](=O)[O-])c1O)c1cc(-c2ccccn2)nc2ccccc12 | 22.4µM* | nt | 19.9 | -10.8
SMILES | KDM4E inh | L3MBTL1 inh | CtBP-E1A inh | Six1-Eya2 blk
CC1=NN(c2ccccc2)C(=O)/C1=C\c1ccc(Oc2ccc([N+](=O)[O-])cc2[N+](=O)[O-])cc1 | 6.31µM* | ? | 3.1 | -8.2
Cc1nnc(NC(=O)c2ccc(S(=O)(=O)N(C)Cc3ccccc3)cc2)o1 | ? | 12.5% | -28.2 | -20.6
CN(Cc1c(F)cccc1Cl)C(=O)CNC(=O)c1cccs1 | nt | nt | 1.3 | -4.9
CC(/C=C1\SC(=S)N(CC(=O)O)C1=O)=C\c1ccccc1 | -1.3% | 0.2% | 3.9 | 9.5
CC(=O)Nc1ccc2c(c1)OCCO2 | 5.4% | -0.5% | -1.8 | -0.1
CC(C)OCCCN1C=C2C(=O)C(C)(OC(=O)CCc3ccccc3)C(=O)C=C2C=C1c1ccc(C#N)cc1 (stereo not drawn) | 22.4µM*! | nt | -13.6 | -1.2
O=Nc1ccc(O)c2ncccc12 | 25.1µM* | ? | nt | -89.0*
COc1ccc2nc(NN=C(C)c3ccccn3)cc(C)c2c1 | nt | nt | ? | -89.0*
O=C(COC(=O)c1ccc([N+](=O)[O-])s1)NCCc1ccccc1 | nt | ? | nt | -1.7
CC1(C)CCC(=O)c2ccccc21 | nt | nt | -4.1 | 5.3
C/C(=N\NC(=O)c1nnn(-c2nonc2N)c1CN(C)c1ccccc1)c1ccccn1 | nt | nt | nt | -91.0*

Compound activity as filed in PubChem.
